# According to PubChem BioAssay (NCI):
# This is part of a sample that, as a whole, favours compounds with a hit. Of some 83,000 tested, about 20% had one in any assay.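 A percent growth of 40 corresponds to 60% growth inhibition; 0 means no net growth; -100 means all cells died. Active threshold: below 10.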 A number with no mark means an inactive call. Calls of active or inactive are those of the source.
# Test system: HL-60(TB) leukemia
# Assay: NCI-60 one-dose screen, 48 h (100 = growth as untreated, 0 = no growth, -100 = all killed)
# Conditions: 10 µM unless noted
row,SMILES,growth
1,COc1ccc(C(=O)COc2ccc(NC(=O)Nc3ccccc3)cc2)cc1,91.6%
2,COc1cc2c(c(OC)c1OC)C(=O)CC(c1cccc(NC(=O)c3cc(NC(=O)[C@H](CO)NC(=O)OC(C)(C)C)ccc3Cl)c1)O2 (stereo partly drawn),36.6%
3,CC(C)Sc1nc(NCCc2c[nH]c3ccccc23)c(C#N)c(-c2ccccc2)n1,19.3%
4,CN1C(=O)/C(=C/c2ccc(C(=O)Nc3ncc(Cc4ccc(Cl)cc4Cl)s3)cc2)SC1=S,19.2%
5,O=C(Cn1nc(-c2ccccc2)ccc1=O)NNC(=S)NC1CCCCC1,94.8%
6,CN(C)c1nc(NCCNS(=O)(=O)c2ccc(C(=O)/C=C/c3ccccc3)cc2)nc(N2CCOCC2)n1,33%
7,Cc1ccc(C2CC(c3ccc(NC(=O)Nc4ccccc4)cc3)=NN2c2ccc(S(N)(=O)=O)cc2)cc1 (stereo not drawn),-42.5% (active)
8,Cc1cc(C2(c3cc(C)c(OCC(O)CNc4c(C)n(C)n(-c5ccccc5)c4=O)cc3C(C)C)OC(=O)c3ccccc32)c(C(C)C)cc1OCC(O)CNc1c(C)n(C)n(-c2ccccc2)c1=O (stereo not drawn),0.434% (active)
9,COc1ccc(-c2nc3ccc(-c4nnc(SCC(=O)Nc5ccc(/C(C)=N\O)cc5)o4)cc3[nH]2)cc1,77.6%
10,COC(=O)c1c(C(=O)OC)c2n(c1C)[C@@H]([C@@H](C)[C@H]1CC[C@H]3[C@@H]4CCC5=CC(=O)CC[C@]5(C)[C@H]4CC[C@]13C)SC2,7% (active)
11,COc1ccc2ccccc2c1/C=C1\SC(=Nc2ccc(O)cc2)NC1=O,-29.9% (active)
12,CCCCNc1ccc2c3c(cccc13)C(=O)N(NCC(O)COc1ccc3c(C)cc(=O)oc3c1)C2=O (stereo not drawn),100%
13,N#C/C(=C1/C(=O)Nc2ccccc21)c1nnc(NC(=O)c2ccc(-n3c(=O)[nH]c4ccccc4c3=O)cc2)s1,7.15% (active)
14,C=C1CC[C@@H]2[C@]3(C)COC(c4cn[nH]c4-c4ccc(Br)cc4)O[C@@H]3CC[C@@]2(C)[C@@H]1C/C=C1/C(=O)OCC1O (stereo partly drawn),-8.14% (active)
15,COc1ccc2[nH]cc(/C=N/Nc3ccc(Br)cn3)c2c1,5.34% (active)
16,CNC(=O)c1cccc(NC(=O)c2ccc3c(c2)nnn3/C(C#N)=C/c2ccccn2)c1,-14.7% (active)
17,CN(C)c1nc(NCCNS(=O)(=O)c2ccc(C3=Nc4c(N)nc(N)nc4NC(c4ccc(C(F)(F)F)cc4)C3)cc2)nc(N2CCOCC2)n1 (stereo not drawn),6.05% (active)

row,SMILES,growth
1,O=C1Nc2ccc(F)cc2/C1=C/c1cccc(OCc2ccccn2)c1,7.92% (active)
2,COc1ccc2[nH]c(=O)c(CSc3cccc(N)c3)cc2c1,51.3%
3,C=CCn1c(O)c(N=Nc2nc(-c3cc4ccccc4oc3=O)cs2)c2ccccc21,111%
4,CCOC(=O)c1ccc(Nc2nc(NN)nc(-c3ccc(OC)cc3)c2C#N)cc1,103%
5,N#Cc1c(-c2ccc(Cl)cc2)nc2n[nH]c(-c3ccc(Cl)cc3)c2c1-c1ccc(C(F)(F)F)cc1,1.12% (active)
6,COc1ccc(-c2c(N)c(=O)n(C)c3ccccc23)cc1,79.3%
7,NS(=O)(=O)c1ccc(NNC(=O)CCC(=O)c2ccccc2)cc1,75.3%
8,COc1ccc(SC2c3cc(OC)ccc3Oc3nc(N)c(C#N)c(N)c32)cc1 (stereo not drawn),64.7%
9,CN1CCN(c2ccc3c4c(cccc24)C(=O)N(c2cccc(-c4nn(-c5ccccc5)cc4-c4nc5ccccc5s4)c2)C3=O)CC1,102%
10,Nc1nnc(-c2cncc(Br)c2)c(-c2c[nH]c3ccc(Br)cc23)n1,36.7%
11,C#CCOc1cc(N(CC)CC)ccc1C(C(=O)NC(C)(C)C)N(C(=O)C1CCc2cc(F)ccc2O1)c1cc(C)cc(C)c1 (stereo not drawn),7.34% (active)
12,COc1cc(-c2ccc(/C=N/NC(=O)c3[nH]c4ccc(Br)cc4c3-c3ccccc3)o2)cc(OC)c1OC,99.3%
13,NS(=O)(=O)c1cccc(Nc2nc(SCC(=O)c3ccc(F)cc3)nc3ccccc23)c1,6.93% (active)
14,O=C(Nc1cc(Cl)cc(Cl)c1)Nc1cc(Cl)cc(Cl)c1,-15.1% (active)
15,CN(C)c1nc(NCCNS(=O)(=O)c2ccc(C(=O)/C=C/c3ccc(Cl)cc3)cc2)nc(N2CCOCC2)n1,16.8%
16,CC(=O)OC[C@@]1(C)C2CC[C@]3(C)C(CC=C4C5CC(C)(C)CC[C@]5(C(=O)Nc5ccc(C)cc5)CC[C@]43C)[C@@]2(C)C[C@@H](OC(C)=O)[C@@H]1OC(C)=O (stereo partly drawn),31.6%
